High-throughput results: PubChem, several laboratories
Rows were chosen to be rich in hits. Some 12% of all compounds tested hit in one or more screens of this group.
CHOP inh – blocks CHOP induction under ER stress. CHO-K1 CHOP-promoter luciferase, tunicamycin-induced, 15-18 h. inhibition, % at 10 µM. actives 3.8% (n = 220,000);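 active = compounds that reduced the stress-induced luciferase reporter signal by more than about 70% of percent inhibition, limit read from the data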
WT yeast gro inh – growth inhibition of WT yeast, mitochondrial fusion screen; mitochondrial fusion phenotypic screen, WT strain; inhibition, % at 10 µM; actives 2.1% (n = 190,000); in the data active = inhibition above about 58%; tested in S. cerevisiae
Lmaj promast – inhibitors of Leishmania major promastigote growth | Leishmania major promastigotes, resazurin fluorescence viability | inhibition, % at 10 µM | actives 9% (n = 200,000) | AID 1063; in the data active = inhibition above about 50%;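 note: promastigotes grown with compound for 44 hours at 28 °C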
Arbovirus inh – antivirals against arbovirus infection; arbovirus infection cell-based antiviral screen; inhibition, % at 10 µM; actives 0.37% (n = 200,000); in the data active = inhibition above about 30%
Of the large screens only hits and unclear results are named; the others gave an inactive call.

CN(Cc1ccccc1NS(=O)(=O)c1ccc2ccccc2c1)C1CCCCC1	none
CC(C)(C)c1nnc(NC(=O)c2cc(-c3ccccc3)nc3ccccc23)s1	CHOP inh 74
Cc1ccc(C)n1NC(=O)c1cccc(Cl)c1	Lmaj promast 92.4
OC(COc1ccc(Cl)cc1)CN1C2=NCCCN2c2ccccc21 (stereo not drawn)	Lmaj promast 63
COc1ccc(C(=O)OCC2CC(c3ccccc3)N(C)O2)cc1 (stereo not drawn)	CHOP inh 80
COc1cc2c(cc1OC)CN(c1nc(CN3CCOCC3)nc3sc4c(c13)CCCC4)CC2	none
O=[N+]([O-])c1ccc([N+](=O)[O-])c(Nc2ccc(N3CCOCC3)cc2)c1	none
Fc1ccc(C(c2nnnn2C2CCCC2)N(Cc2ccco2)CC2CCCO2)cc1 (stereo not drawn)	Lmaj promast 78
CCC(C)[C@H](NC(=O)NCc1ccco1)C(=O)OC (stereo partly drawn)	none (no result: WT yeast gro inh, Lmaj promast, Arbovirus inh)
CC(=O)Nc1ccc(S(=O)(=O)N2CCN(Cc3cccc([N+](=O)[O-])c3)CC2)cc1	none
Cc1ccsc1/C=C1\SC(N2CC(C)OC(C)C2)=NC1=O (stereo not drawn)	none
CC(=O)Nc1ccc(S(=O)(=O)NCCC(=O)OCCN2C(=O)c3ccccc3C2=O)cc1	WT yeast gro inh 73
Brc1ccc2ncnc(NCc3ccccc3)c2c1	CHOP inh 87 (no result: WT yeast gro inh)
NC(=O)c1ccsc1NC(=O)COC(=O)CCOc1ccccc1	none (no result: WT yeast gro inh, Lmaj promast, Arbovirus inh)
CCOC(=O)COc1ccc(C(=O)Nc2cccc(Cl)c2C)cc1	none
Cc1ccc(S(=O)(=O)N2CCN(c3ccc4nnc(-c5ccccc5)n4n3)CC2)cc1	Lmaj promast 75
Cc1ccc(C(C(=O)Nc2ccc3c(c2)OCO3)N(C)C(=O)Cc2c[nH]c3ccccc23)cc1 (stereo not drawn)	Lmaj promast 70
COc1ccc(CCNC(=O)CSc2nnc(-c3ccccc3)c3ccccc23)cc1OC	none
COc1ccccc1N1CCN(Cc2c[nH]c3ccccc23)CC1	none (no result: WT yeast gro inh, Lmaj promast, Arbovirus inh)
Cc1ccc(C(=O)N/C(=C\c2ccc(C(C)C)cc2)C(=O)NCCCN2CCOCC2)cc1	Lmaj promast 66.5
Cc1nc2c(oc3ccc(Cl)cc32)c(=O)[nH]1	none (no result: WT yeast gro inh, Lmaj promast, Arbovirus inh)
Clc1ccc(-c2nc3cnccn3c2NC2CCCC2)cc1	WT yeast gro inh 68
CCOC(=O)c1cc(C)n(CCc2ccccc2)c1C	none
CCCCC(=O)NC(c1ccco1)c1cc(Cl)c2cccnc2c1O (stereo not drawn)	none
CCCCCc1nc2sc3c(c2c(=O)n1NC(=O)c1ccc([N+](=O)[O-])cc1)CC(C)(C)OC3	CHOP inh 76.4, WT yeast gro inh 80.1
Cc1ccc(S(=O)(=O)Nc2ccc(O)c(Sc3ncn[nH]3)c2)cc1	none
C#Cc1ccc([C@H]2C=C(C(=O)Nc3ccccc3)O[C@@H](OCc3ccc(CO)cc3)C2)cc1	none (no result: WT yeast gro inh, Lmaj promast, Arbovirus inh)
NC(=O)c1nc(-c2cccs2)nc2c1[nH]c(=O)n2-c1ccc(F)cc1	CHOP inh 76
O=C(N=C1SCC(=O)N1c1ccccc1Cl)c1ccco1	none
COc1ccc(C(=O)N/N=C/C(Br)=C/c2ccccc2)cc1	none
CN(CC(=O)Nc1ccccc1Sc1ccccc1)C1CCCCC1	WT yeast gro inh 76.4
Cc1ccc(OCC(O)CN2CCN(Cc3ccc4c(c3)OCO4)CC2)cc1C (stereo not drawn)	Lmaj promast 91
Cc1cc(N2CCN(c3nc(-c4ccccc4)cs3)CC2)c2ccccc2n1	WT yeast gro inh 70.2
Cc1cccc(-n2c(=O)[nH]c3c(C(N)=O)nc(-c4ccccc4Cl)nc32)c1	CHOP inh 91
c1ccc(CN2CCOCCOCCOCC2)cc1	none (no result: WT yeast gro inh, Lmaj promast, Arbovirus inh)
O=C(CSc1ncnc2c1oc1ccccc12)Nc1nccs1	none
O=C(N/N=C/c1cc(Br)cc(Br)c1O)c1ccncc1	Lmaj promast 96.1
Cc1noc(NS(=O)(=O)c2ccc(NC(=O)CSc3nc4ccccc4[nH]3)cc2)c1C	none
NNC(=O)c1cccc(COc2cccc(Br)c2)c1	WT yeast gro inh 73
COC(=O)c1c(NC(=O)CSc2nc3nc(C)cc(C)n3n2)sc(C)c1C	Lmaj promast 52.1
Cn1cc(-c2cc(C(=O)O)on2)cn1	none (no result: WT yeast gro inh, Lmaj promast, Arbovirus inh)
CCC(C)Nc1nc(C)nc2c1oc1ccccc12 (stereo not drawn)	none (no result: WT yeast gro inh, Lmaj promast, Arbovirus inh)
Cc1cn(-c2cc(C(=O)Nc3ccc(C)c(NC(=O)C(=O)c4c[nH]c5ccccc45)c3)cc(C(F)(F)F)c2)cn1	none (no result: WT yeast gro inh, Lmaj promast, Arbovirus inh)
O=C(/C=C/c1cccnc1)c1ccc(NC(=O)c2cccc(Br)c2)cc1	Lmaj promast 99
COc1ccc(OC)c(NC(=O)Nc2ccc(Cl)cc2)c1	none
O=Cc1ccc(OCC(=O)N2CCOCC2)cc1	none
CCCn1c(C)cc(/C=C(\C#N)C(=O)OCC(=O)Nc2cccc(OC)c2)c1C	Lmaj promast 61.5
CN1CCC(OC(=O)c2cccc(Cl)c2)CC1	none
O=[N+]([O-])c1cc(S(=O)(=O)NCCCN2CCOCC2)ccc1Cl	Lmaj promast 98.7
COc1ccc(-n2c3nc4ccccc4nc3c3c(=N)oc(C)nc32)cc1	none
CN=c1scc(C)n1/N=C/c1ccc(O)cc1O	Lmaj promast 58
CCOC(=O)c1c(C)nc2sc3c(c2c1-c1ccc(OC)cc1)NC(c1ccccc1)NC3=O (stereo not drawn)	none
Cc1cccc(OC2CCN(Cc3nc(CC4CC4)no3)CC2)c1	none
Cc1ccc(N2CCN(c3ccc(C)cc3)C2c2ccncc2)cc1	CHOP inh 77.0, Lmaj promast 92.2
COc1cc(OC)nc(Oc2ccccc2C(=O)Oc2ccc(Cl)cc2)n1	WT yeast gro inh 67.9
COc1cc(C(=O)O)ccc1Cl	none (no result: WT yeast gro inh, Lmaj promast, Arbovirus inh)
O=C(CCC1CCCC1)N1CCN(C(=O)COc2ccccc2)CC1	CHOP inh 75.0
Cc1noc(C)c1COc1ccc(C(=O)Nc2ccccc2)cc1	none
CC(=O)Nc1ccc(OCC(O)Cn2c3ccccc3c3ccccc32)cc1 (stereo not drawn)	Lmaj promast 85.2
Cc1cc(C)n(CC(O)Cn2c3ccc(Cl)cc3c3cc(Cl)ccc32)c(=O)n1 (stereo not drawn)	WT yeast gro inh 97
CC(=O)Nc1ccc(C(=O)OCC(=O)N(Cc2ccccc2)C(C)(C)C)cc1	Lmaj promast 67
CC(C)CC(C(=O)OCC(=O)c1c(N)n(C)c(=O)n(C)c1=O)N1C(=O)c2ccccc2C1=O (stereo not drawn)	Lmaj promast 57.2
CCOc1ccccc1N1CCN(C(=O)c2c(-c3ccccc3Cl)noc2C)CC1	Lmaj promast 71
c1cncc(CNc2cccc(-c3nc4ccccc4[nH]3)c2)c1	Lmaj promast 67
COc1nc(N2CCOCC2)nc(C)c1[N+](=O)[O-]	Lmaj promast 61.8
Clc1ccc(C2CC(c3cccs3)n3ncnc3N2)c(Cl)c1 (stereo not drawn)	none
O=C(CCCN1C(=O)c2ccccc2C1=O)NCCN1C(=O)S/C(=C\c2cccs2)C1=O	none
N#Cc1ccc(NC(=O)COC(=O)CCNS(=O)(=O)c2ccccc2)cc1	none
O=C(c1ccc(Br)o1)N1CCN(c2ccc3nnc(-c4ccc(F)cc4)n3n2)CC1	none
CC1CCN(c2ccc(/C=C(\C#N)c3nn(-c4ccccc4)c(N)c3C#N)cc2[N+](=O)[O-])CC1	Lmaj promast 95
CC(C)c1ccc(CNc2c([N+](=O)[O-])c(=O)oc3ccccc23)cc1	none
